A number with no mark means an inactive call. The call rests on the fitted dose curve; in most records, active means well fitted inhibition curve with a large enough effect; inconclusive means small, poorly fitted or top-dose-only effect; inactive means flat fitted curve, though single readings scatter.
system: Nanoluciferase (engineered Oplophorus gracilirostris luciferase); assay: Primary Nanoluciferase (NLuc) qHTS assay for identification of artifact compounds. (AID 1845222); conditions: NLuc-conditioned medium, Nano-Glo luminescence, 5 min; series mostly up to 54.1 µM; activity, negative = inhibition: at the top concentration
Excerpt: PI: Alexander Tropsha Ph.D.
UNC Eshelman School of Pharmacy
University of North Carolina, Chapel Hill, North Carolina
Hits from high-throughput screening (HTS) of chemical libraries are often false positives due to their interference with the assay detection technology. In response to this problem, we generated the largest publicly available library of chemical liabilities and developed a free webtool to predict HTS artifacts, both of which are described herein. More specifically, we generated, curated, and integrated HTS datasets for thiol reactivity, redox activity, and luciferase (firefly and nano) activity. Using these curated datasets, we developed and validated several Quantitative Structure-Interference Relationship (QSIR) models to predict nuisance behavior. […] These models were employed for virtual profiling of the National Center for Advancing Translational Science's (NCATS) in-house library, and 256 compounds for each assay were selected for the experimental validation of nuisance behavior. The BA for these external predictions ranged from 58 to 78% for compounds within the applicability domains of the models. […] The models developed in this study, along with aggregation models previously developed by our group (SCAM Detective) were implemented in "Liability Predictor," an online tool which may be used as part of chemical library design or for triaging HTS hits. Both the models and the curated datasets are publicly available at https://liability.mml.unc.edu/.
SEQUENCE No. (e.g., 1, 2, 3, etc.); […] (e.g., Cells, Incubation, Reagent, etc.); VALUE; DESCRIPTION.
1; Reagent; 2 uL; Nanoluciferase media.
2; Compounds and control; 16 nL; Kalypsis pin tool (Wako USA) equipped with a 1536-well pin head.
4; Reagent; 2 uL; Luciferase enzyme.
6; Detection; Luminescence, ViewLux microplate reader.
NOTES (numbers refer to Sequence numbers above)
1. Medium was collected from the culture flasks of NLuc-expressing S16 cells (80% confluent) prior to cell plating, filtered through a 0.22um filter, and frozen at -20C prior to use. Media was diluted (1:55) and 2 uL was dispensed into all wells of a 1536-well assay plate (solid-bottom white plate; Greiner Bio One, Monroe, NC).
2. A Wako Pin-tool (Wako Automation, Richmond, VA) was used to transfer 16 nL of compounds (consisting of 7-plates in qHTS format, final concentration range 18.3 nM to 114 uM) or control Cilnidipine (final concentration range 623 nM to 80 uM).
3. 15 min. incubation at room temperature protected from light.
4. 2 uL of NLuc substrate (1:100 in Nano-Glo luciferase buffer; Nano-Glo luminescence assay, Promega, Madison, WI) was dispensed for a final assay volume of 4 uL.
5. Plates were centrifuged (121xg, 15 seconds) and incubated for 5 minutes.
6. Samples were read for luminescence on a ViewLux CCD imager (PerkinElmer). Data were normalized to no-enzyme (0% activity) and no-inhibitor (DMSO; 100%) controls and the resulting percent inhibition data were fitted to a 4-parameter Hill equation using NCATS in-house software.

First: O=[N+]([O-])c1cn2c(n1)OCC(OCc1ccc(OC(F)(F)F)cc1)C2 (stereo not given)
Second: Cc1cc(C(=O)Nc2cccc(C(=O)Nc3cccc(C(F)(F)F)c3)c2)on1
The “activity, negative = inhibition” value of the first is lower: -8.26% for the first, -7.69% for the second.

First: COC(=O)CC(O)CC(O)/C=C/c1c(C)ccc2c1C(O)CC(C)C2 (stereo not given)
Second: CC1CC(O)/C=C/C(O)C(O)CC(=O)Cc2c(Cl)c(O)cc(O)c2C(=O)O1 (stereo not given)
The “activity, negative = inhibition” value of the first is higher: 4.6% for the first, 0.518% for the second.

Compared with `C=C(C(=O)O)C1CC2=C(C)CCCC2(C)C[C@@H]1O` (stereo not given in full), `C=C(C(=O)OC)C1C(O)CC2(C)C(=O)CCC(O)(CO)C2C1O` (stereo not given) is higher in “activity, negative = inhibition” value: 3.6% for the first, 4.68% for the second.

Compared with `CCNC(=O)Nc1ccc(-c2nc3c(c(N4CCOC[C@@H]4C)n2)CCN(c2ncccn2)C3)cc1`, `COc1ccc(N2CCOCC2)c2sc(NC(=O)N3CCC(C)(O)CC3)nc12` is lower in “activity, negative = inhibition” value: -5.59% for the first, -9.41% for the second.

Compared with `O=C(NCc1cccc(O)c1)c1cc2cc(F)ccc2[nH]1`, `COc1ccc(C(=O)Nc2ncc(-c3ccc(C(=O)O)cc3)s2)cc1` is lower in “activity, negative = inhibition” value: 3.95% for the first, -14.5% for the second.

Compared with `COc1ccccc1NC(=O)OCC1CCN(C(=O)OC(C)(C)C)CC1`, `CCO[C@@H]1OC(=O)C[C@@H]1NC(=O)[C@@H]1CCCN1C(=O)[C@@H](NC(=O)c1ccc(N)c(Cl)c1)C(C)(C)C` is lower in “activity, negative = inhibition” value: -1.91% for the first, -9.67% for the second.

Going from `C[C@H]1CC(=O)Nc2cccc(-c3cnn(C(C)(C)C)c3)c2N1` to `Cc1cccc(Oc2cnc(=O)[nH]c2)c1`, the “activity, negative = inhibition” value rises from 0.6% to 1.82%.

Going from `CC1(C)CC2C=C(C(=O)O)C3COC(=O)C(O)(CO)C23C1` (stereo not given) to `CC(O)/C=C/C1(O)C2(C)COC1(C)CC(O)C2` (stereo not given), the “activity, negative = inhibition” value falls from -4.79% to -5.06%.

First: CC(O)/C=C/C1C(C)C(O[C@@H]2O[C@H](CO)[C@@H](O)[C@H](O)[C@H]2O)C(O)CC1(C)C (stereo not given in full)
Second: COc1cc(/C=C/C=O)cc(OC)c1O[C@@H]1O[C@H](CO)[C@@H](O)[C@H](O)[C@H]1O
The “activity, negative = inhibition” value of the first is lower: -0.971% for the first, 3.98% for the second.

First: COc1ccc(CC2NCCc3c2[nH]c2ccc(C)cc32)cc1OC (stereo not given)
Second: CCC(COC)n1nnc2c(Nc3ccc(OC)cc3C)nc(C)cc21 (stereo not given)
The “activity, negative = inhibition” value of the first is higher: 4.19% for the first, 2.07% for the second.

Compared with `C=C1C(=O)O[C@@H]2[C@H]1CCC(C)=C1CCC(=O)O[C@]12C`, `C[C@@H]1CCC/C=C/[C@H]2CC(=O)C[C@@H]2[C@@H](O)/C=C/C(=O)O1` is lower in “activity, negative = inhibition” value: 0.0805% for the first, -1.88% for the second.

Going from `NC[C@@](O)(c1ccc(Cl)cc1)c1ccc(-c2cn[nH]c2)cc1` to `C=C1CN(Cc2ccc(C(=O)Nc3ccccc3N)cc2)C(=O)c2ccccc21`, the “activity, negative = inhibition” value falls from 2.98% to -7.86%.

First: CS(=O)(=O)N1CCC(NC(=O)c2[nH]ncc2NC(=O)c2c(Cl)cccc2Cl)CC1
Second: COc1ccc(CN2C(=O)C(=O)c3cc(S(=O)(=O)N4CCC[C@H]4COc4cccnc4)ccc32)cc1
The “activity, negative = inhibition” value of the first is lower: 1.28% for the first, 3.25% for the second.

Compared with `NC1(C(=O)NC(CCO)c2ccc(Cl)cc2)CCN(c2ncnc3[nH]ccc23)CC1` (stereo not given), `O=c1[nH]ccc2cc(OC3CCNCC3)ccc12` is lower in “activity, negative = inhibition” value: 0.683% for the first, 0% for the second.

`C=C(CCC1=C(C)[C@H]2[C@H](CC3[C@@H]4CC=C5C[C@@H](O)C[C@@H](O)[C@]5(C)C4[C@H](O)C[C@@]32C)O1)CO[C@@H]1O[C@H](CO)[C@@H](O)[C@H](O)[C@H]1O` (stereo not given in full) and `CC(C)=CCC[C@](C)(O)[C@H]1CC[C@]2(C)[C@@H]1[C@H](O)CC1[C@@]3(C)CC[C@H](O)C(C)(C)[C@@H]3[C@@H](O[C@@H]3O[C@H](CO)[C@@H](O)[C@H](O)[C@H]3O[C@@H]3O[C@H](CO)[C@@H](O)[C@H](O)[C@H]3O)C[C@]12C` (stereo not given in full) are the same in “activity, negative = inhibition” value: 0% [at 25.7 µM] for the first, 0% [at 25.7 µM] for the second.

First: COC(=O)C1=COC(OC2OC(CO)C(O)C(O)C2O)C2C1C=CC2(O)CO (stereo not given)
Second: COC(=O)C1=CO[C@@H](O[C@@H]2O[C@H](CO)[C@@H](O)[C@H](O)[C@H]2O)[C@@H]2C(COC(C)=O)=C[C@H](O)[C@H]12
The “activity, negative = inhibition” value of the first is lower: -2.65% [at 25.7 µM] for the first, 3.37% [at 25.7 µM] for the second.

First: OC[C@H]1O[C@@H](OC[C@H]2O[C@@H](OC/C=C/c3ccccc3)[C@H](O)[C@@H](O)[C@@H]2O)[C@@H](O)[C@@H]1O
Second: CC12CCC(OC3OC(CO)C(O)C(OC4OC(CO)C(O)C(O)C4O)C3O)CC1CCC1C2CCC2(C)/C(=C3/COC(=O)C3)CCC12O (stereo not given)
The “activity, negative = inhibition” value of the first is lower: -0.88% [at 25.7 µM] for the first, 3.42% [at 25.7 µM] for the second.

Going from `CC#CC(=O)N1CCC[C@H]1c1nc(-c2ccc(C(=O)Nc3ccccn3)cc2)c2c(N)nccn12` to `CC(=O)OC1C(O)CC2(C)C(CCC(C)C23Cc2c(O)cc(CO)c(C=O)c2O3)C1(C)C` (stereo not given), the “activity, negative = inhibition” value falls from 3.06% [at 25.7 µM] to 2.84% [at 25.7 µM].

`CC1(C)CC[C@]2(C(=O)O)CC[C@]3(C)C(=CCC4[C@@]5(C)C[C@@H](O)[C@H](O)C(C)(C)C5CC[C@]43C)C2C1` (stereo not given in full) was tested, and the “activity, negative = inhibition” value was 3.47% [at 25.7 µM].

Going from `C[C@@H]1O[C@@H](O[C@H]2[C@H](OC(=O)[C@]34CCC(C)(C)C[C@H]3C3=CCC5[C@@]6(C)C[C@H](O)[C@H](O[C@@H]7O[C@H](CO)[C@@H](O[C@H]8OC[C@](O)(CO)[C@H]8O)[C@H](O)[C@H]7O)[C@@](C)(CO)C6[C@H](O)C[C@@]5(C)[C@]3(C)C[C@H]4O)OC[C@H](O)[C@@H]2O)[C@H](O)[C@H](O)[C@H]1O[C@@H]1OC[C@@H](O)[C@H](O[C@@H]2OC[C@](O)(CO)[C@H]2O)[C@H]1O` (stereo not given in full) to `C[C@@H]1O[C@@H](O[C@H]2[C@H](O)[C@@H](O)[C@H](OC[C@H]3O[C@@H](OC(=O)[C@]45CCC(C)(C)C[C@H]4C4=CCC6[C@@]7(C)CC[C@H](O[C@@H]8OC[C@H](O)[C@H](O[C@@H]9O[C@H](CO)[C@@H](O)[C@H](O)[C@H]9O)[C@H]8O)[C@@](C)(CO)C7CC[C@@]6(C)[C@]4(C)CC5)[C@H](O)[C@@H](O)[C@@H]3O)O[C@@H]2CO)[C@H](O)[C@H](O)[C@H]1O` (stereo not given in full), the activity, negative = inhibition falls from 3.67% [at 11.6 µM] to 3.4% [at 11.6 µM].

For `COC1CC(OC2CCC3(C)C(=CCC4C3C(OC(C)=O)C(OC(=O)/C=C/c3ccccc3)C3(C)C(C(C)O)CCC43O)C2)OC(C)C1OC1CC(OC)C(OC2OC(C)C(OC3OC(CO)C(O)C(O)C3O)C(OC)C2O)C(C)O1` (stereo not given), the activity, negative = inhibition was 3.09% [at 11.6 µM].

Reference: PubChem BioAssay (NCATS)
